Where “and” joins values, the source holds several entries; their conditions need not be identical. Equal entries are not always repeated. Results filed as inconclusive are left out. Unmarked numbers belong to inactive results. Calls of active or inactive are those of the source. Calls come from the whole dose curve; as a rule, active = well fitted inhibition curve with a large enough effect; inconclusive = small, poorly fitted or top-dose-only effect; inactive = flat fitted curve, though single readings scatter.

22 compounds from PubChem BioAssay (NCATS) can be followed below.

Assay [1] relates to CRL-7250. Briefly: Cytotoxic Profiling of Annotated Libraries Using Quantitative High-Throughput Screening (AID 1296008). For max response: % is set by controls: 0 for no effect and ±100 for the full control effect. Note: potency is the fitted concentration of half-maximal effect. Particulars: Five cell lines viability, CellTiter-Glo ATP luminescence, 48-72 h; max response: active compounds read low. The essentials: (§1)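 Cells exposed to compounds for 48 or 72 hr at 37 degrees Celsius. Viability read as ATP-coupled luminescence with CellTiter-Glo after 10 min at room temperature.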
A general note: ATP-based viability assays read luminescence as a measure of living cells.

Assay [2] relates to HEK293. The description is as above. Particulars: Five cell lines viability, CellTiter-Glo ATP luminescence, 48-72 h; max response: active compounds read low. The gist of the method: as §1
The subject of assay [3] is KB-3-1. The description is as above. As to conditions: Five cell lines viability, CellTiter-Glo ATP luminescence, 48-72 h; max response: active compounds read low. The essentials: as §1
In assay [4] the test system is NIH3T3. Described as above. Particulars: Five cell lines viability, CellTiter-Glo ATP luminescence, 48-72 h; max response: active compounds read low. The essentials:
as §1

The test system of assay [5] is HaCat. The description is as above. Particulars: Five cell lines viability, CellTiter-Glo ATP luminescence, 48-72 h; max response: active compounds read low. The gist of the method: as §1
The subject of assay [6] is TAB165. Briefly: qHTS profiling for inhibitors of Plasmodium falciparum proliferation (AID 504749). Note: potency is the fitted concentration of half-maximal effect. As to conditions: P. falciparum in erythrocytes, SYBR Green DNA, 72 h; series mostly up to 28.7 µM. The essentials:
(§2)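 Each compound contacts P. falciparum-infected red blood cells for 72 h at 37 C; lysis buffer (Tris, EDTA, saponin, Triton X, SYBR Green I) is added and fluorescence measured next morning; values normalized to controls.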
(In general: In qHTS, concentration-response curves come from the screen itself.)

Assay [7] deals with W2. Described as above. Particulars: P. falciparum in erythrocytes, SYBR Green DNA, 72 h; series mostly up to 28.7 µM. The essentials: as §2
Assay [8] deals with HACAT. Briefly: qHTS assay to identify novel small-molecules to repurpose for Merkel cell carcinoma treatment (AID 1296009). As to conditions: MCC and control cell lines, CellTiter-Glo viability, 72 h; at 44.8 µM (top of the series) unless noted. The gist of the method:
(§3)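 Dose-response viability screen; 72 hr exposure at 37 degree celsius; CellTiter-Glo added, 10 min room temperature, luminescence read; RLUs scaled between no-cell and DMSO wells.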

The subject of assay [9] is CRL-7250. The description is as above. As to conditions: MCC and control cell lines, CellTiter-Glo viability, 72 h; at 44.8 µM (top of the series) unless noted. The gist of the method:
as §3

Assay [10] has as its system HEK293T. The assay is described as above. As to conditions: MCC and control cell lines, CellTiter-Glo viability, 72 h; at 44.8 µM (top of the series) unless noted. The essentials: as §3
Note: nearly all actives have a fitted effect of over 60% in size.

In the case of `C/C=C(/C)C(=O)O[C@H]1C(C)=C2[C@H]([C@@H]1OC(=O)CCCCCCC)[C@@](C)(OC(C)=O)C[C@H](OC(=O)CCC)[C@@]1(O)[C@H]2OC(=O)[C@@]1(C)O`, the Potency in assay [1] is 41.1 nM (active); in [2], 29.1 nM (active); in assay [3], 46.1 nM (active); in [4], 51.7 nM (active).

`CCCCOC(=O)c1ccccc1C(=O)OCc1ccccc1`: the max response in assay [1] was -23.3%; in [3], -13.6%; in assay [4], -6.85%.

Regarding `O=S(=O)(CC1CS1)c1ccc(Oc2ccccc2)cc1` (stereo not given), the max response in assay [1] is -6.75%; in [5] it was 3.29%; in [3], 0.22%; in assay [4], -6.16%.

Take `CC(=O)[O][Hg][c]1ccccc1`: the Potency was 4470 nM (active) in [6]; 4780 nM (active) in assay [7]; 4220 nM (active) in [1]; 376 nM (active) in [2]; 1640 nM (active) in assay [3].

`C[C@H]1CCCC=CC2C[C@H](O)C[C@@H]2[C@H](O)C=CC(=O)O1` (stereo not given in full): the max response in assay [1] was -95.9%; in assay [5] it was -111%. The Potency in [3] was 1 nM (active); in [4], 1050 nM (active).

As for `COc1ccc(CC2NCCc3cc(OC)c(OC)cc32)cc1OC` (stereo not given), the max response was -3.56% in [1], -3.69% in [3] and -2.7% in assay [4]. The compound was called inactive in [5] and in assay [8].

For the compound `CC1(C)CC/C(=C/c2ccc(Cl)cc2)C1(O)Cn1cncn1` (stereo not given), the max response in [1] is -5.73%; in assay [3], -19.8%; in assay [4], -11.7%.

`CC[C@@H]1[C@@H](C)O[C@@](O)([C@@H](C)[C@H](O)[C@H](C)[C@H]2OC(=O)C=CC=C[C@@H](C)[C@@H]([C@@H](C)[C@@H](O)[C@H](C)[C@@]3(O)C[C@H](O[C@H]4C[C@H](O)[C@H](O)[C@H](C)O4)[C@H](CC)[C@@H](C)O3)OC(=O)C=CC=C[C@@H]2C)C[C@H]1O[C@H]1C[C@H](O)[C@H](O)[C@H](C)O1`: the Potency in assay [2] was 1180 nM (active); in assay [5] it was 3320 nM (active); in assay [3], 5900 nM (active); in assay [4], 1660 nM (active).

With `CCCN1CCO[C@@H]2c3cc(O)ccc3OC[C@@H]21`, in [1], the max response was -5.49%. The call in assay [3] was inactive.

As for `O=S(=O)(O)C(F)(F)C(F)(F)C(F)(F)C(F)(F)C(F)(F)C(F)(F)C(F)(F)C(F)(F)F`, the values for the max response in [1], in assay [5] and in assay [3] were -8.73%, 0.89% and -10.5%, respectively. Besides, the call in assay [4] was inactive.

Take `CCCCCCCCCC(CC)c1ccc(S(=O)(=O)O)cc1` (stereo not given): the Potency result in assay [6] and in assay [7] was “inactive” in each case. Besides, the max response in [1] is -1.12%; in assay [3], -1.21% and -21.2%; in [4] it was -1.31%. Also, the call in [5] was inactive. Also, the outcome in assay [8] is “inactive [at 92 µM]”.

For `CO/C=C(/C(=O)OC)c1ccccc1Oc1cc(Oc2ccccc2C#N)ncn1`, the Potency in [1] is 19300 nM (active); in [2], 8630 nM (active); in assay [4], 6860 nM (active).

Turning to `CN1CCN(c2ccc([N+](=O)[O-])c3no[n+]([O-])c23)CC1`, the max response was 3.76% and -14.8% in assay [1]; 4.94% and 1.91% in assay [5]; 0.637% in [4]. Further, the call in [3] and in assay [4] was inactive.

In the case of `O=C(O)c1cc(Oc2ccc(C(F)(F)F)cc2Cl)ccc1[N+](=O)[O-]`, the max response in [1] is -0.373%; in [3], -8.96%.

Consider `O=C(Nc1ccccc1-c1ccc(Cl)cc1)c1cccnc1Cl`, for which the results for the max response in assay [1] and in assay [3] were -3.67% and -17.8%, respectively. The compound was classed as inactive in assay [4].

As for `C=C[C@@H]1CN2CCC1C[C@H]2[C@H](O)c1ccnc2ccccc12` (stereo not given in full), the outcome in assay [1] and in [9] was inactive. Further, the max response in assay [4] was -22.5%.

For the compound `CCOP(=O)(NC(C)C)Oc1ccc(SC)c(C)c1` (stereo not given), the max response in assay [1] is -0.0778%; in assay [3], -7.33%; in assay [4], -4.93%. Moreover, the compound was classed as inactive in assay [5]. In addition, in [8], the outcome was “inactive [at 92 µM]”.

In the case of `O=C(O)CNC(=O)c1c(O)c2ccccc2n(Cc2ccccc2)c1=O`, the max response in assay [2] was 1.22%; in [3], 5.38% and 7.42%; in assay [4] it was -11% and 0.668%. Moreover, the compound was called inactive in assay [2], in assay [5], in assay [8] and in [10].

Turning to `N#C[C@H](O[C@@H]1O[C@H](CO[C@@H]2O[C@H](CO)[C@H](O)[C@H](O)[C@H]2O)[C@H](O)[C@H](O)[C@H]1O)c1ccccc1`, the Potency in assay [2] is 23500 nM (active).

As for `CC(C)(C)C(O)C(Oc1ccc(Cl)cc1)n1cncn1` (stereo not given), in assay [1], the result was inactive. In addition, the max response was 0.929% in [5], -16.3% in [3] and 3.17% in assay [4]. In addition, the outcome in assay [9] is “inactive [at 92 µM]”.

Consider `CC1=C(O)C(=O)C=C2C1=CC=C1[C@@]2(C)CC[C@@]2(C)[C@@H]3C[C@](C)(C(=O)O)CC[C@]3(C)CC[C@]12C`, for which the Potency in assay [2] is 1480 nM (active); in [5], 2640 nM (active); in assay [3], 2960 nM (active); in assay [4], 3320 nM (active).

Consider `CC(C)Oc1cccc(NC(=O)c2ccccc2C(F)(F)F)c1`, for which, in assay [1], the Potency is 54500 nM (active). Besides, the max response in assay [3] is -12.9%.
